Measurements reported in PubChem BioAssay AID1347165 (National Center for Advancing Translational Sciences (NCATS), 2019).
Among all 220,000 compounds or so, about 5,700 (2.6%) were called active. A call without a number means that no potency is given here. Not shown: some 18% with an inconclusive outcome. The call rests on the fitted dose curve; in most records, active means well fitted inhibition curve with a large enough effect; inconclusive means small, poorly fitted or top-dose-only effect; inactive means no such curve, though single readings can be large or run the other way. Many of the other results were omitted from the sample, so actives are more common in it than they were.

biological target: Lysine-specific demethylase 5B (Homo sapiens) (UniProt Q9UGL1); test: Primary screen for KDM5B Histone Demethylases FDH-coupled qHTS; conditions: FDH-coupled NADH fluorescence (FDH is formaldehyde dehydrogenase); series mostly up to 57.7 µM; further: nearly all actives have a fitted effect of over 70% in size
Sequence (Q9UGL1 whole entry, looked up): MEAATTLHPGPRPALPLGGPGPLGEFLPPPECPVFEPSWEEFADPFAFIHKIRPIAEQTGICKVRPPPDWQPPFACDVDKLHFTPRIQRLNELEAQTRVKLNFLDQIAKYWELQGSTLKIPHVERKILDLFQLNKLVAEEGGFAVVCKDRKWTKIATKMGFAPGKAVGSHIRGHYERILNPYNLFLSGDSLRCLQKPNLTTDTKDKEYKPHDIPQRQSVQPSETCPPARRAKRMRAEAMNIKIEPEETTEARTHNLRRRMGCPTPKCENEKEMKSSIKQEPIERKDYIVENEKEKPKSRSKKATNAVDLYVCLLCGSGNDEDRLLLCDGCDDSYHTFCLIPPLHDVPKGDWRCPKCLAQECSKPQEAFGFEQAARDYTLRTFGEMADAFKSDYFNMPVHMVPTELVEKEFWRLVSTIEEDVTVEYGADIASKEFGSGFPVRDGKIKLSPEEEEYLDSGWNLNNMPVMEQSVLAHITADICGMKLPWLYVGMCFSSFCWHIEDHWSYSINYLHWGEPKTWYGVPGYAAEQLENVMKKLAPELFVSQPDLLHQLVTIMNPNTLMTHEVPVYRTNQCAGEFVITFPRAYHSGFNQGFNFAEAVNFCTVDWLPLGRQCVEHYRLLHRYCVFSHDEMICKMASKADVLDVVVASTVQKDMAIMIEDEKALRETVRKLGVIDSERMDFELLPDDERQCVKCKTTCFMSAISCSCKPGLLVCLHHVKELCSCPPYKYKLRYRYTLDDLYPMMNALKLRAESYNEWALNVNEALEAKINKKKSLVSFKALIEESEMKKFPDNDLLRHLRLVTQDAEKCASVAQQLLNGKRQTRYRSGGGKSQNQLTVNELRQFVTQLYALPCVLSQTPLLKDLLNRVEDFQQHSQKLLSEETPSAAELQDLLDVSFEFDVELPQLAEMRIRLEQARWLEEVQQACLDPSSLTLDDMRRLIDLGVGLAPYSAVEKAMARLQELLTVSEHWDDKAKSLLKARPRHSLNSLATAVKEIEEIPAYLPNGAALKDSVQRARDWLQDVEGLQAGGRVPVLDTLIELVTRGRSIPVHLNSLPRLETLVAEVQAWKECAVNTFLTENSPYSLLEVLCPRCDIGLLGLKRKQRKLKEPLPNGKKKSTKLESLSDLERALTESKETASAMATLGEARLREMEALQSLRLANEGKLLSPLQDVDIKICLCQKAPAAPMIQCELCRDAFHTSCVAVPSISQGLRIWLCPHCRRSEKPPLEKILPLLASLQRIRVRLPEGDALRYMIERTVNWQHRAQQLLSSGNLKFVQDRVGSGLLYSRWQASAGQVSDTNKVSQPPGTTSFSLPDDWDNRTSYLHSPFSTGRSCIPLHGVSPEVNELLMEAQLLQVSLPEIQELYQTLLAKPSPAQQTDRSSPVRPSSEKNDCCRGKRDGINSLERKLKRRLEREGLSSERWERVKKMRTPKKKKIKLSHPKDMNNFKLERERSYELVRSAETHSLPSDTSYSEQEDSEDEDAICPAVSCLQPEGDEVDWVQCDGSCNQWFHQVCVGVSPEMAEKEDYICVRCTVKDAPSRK
Description: Assay Submitter (PI): Qin Yan, Ph.D. (Yale University) and Xiaodong Cheng, Ph.D. (MD Anderson) This project was funded as part of the NCI NEXT Program and Chemical Biology Consortium (CBC) The histone demethylases, KDM5A and KDM5B catalyze the demethylation of lysine 4 on histone H3 (H3K4me3/2). They are overexpressed in a variety of cancers and have been implicated in cancer cell growth, metastasis, drug resistance, and tumor growth. KDM5A is amplified and overexpressed in breast and gastric cancer; and is translocated in leukemia. While KDM5B is highly expressed in human mammary tumors and breast cancer cell lines, but not in normal adult breast tissue. Moreover, knockdown of KDM5B leads to upregulation of tumor suppressor genes, including BRCA1. The goal of this project is to employ qHTS to identify selective small molecule inhibitors of KDM5A/B demethylase activity to better understand the role of KDM5 in cancer and to develop novel therapies. We employed an FDH-coupled assay previously reported by Sakurai et al. to monitor in vitro KDM5 demethylase activity. Compounds showing dose response inhibition are re-acquired, validated, and tested for non-specific interference with the formaldehyde dehydrogenase (FDH) counterscreen. True inhibitors are validated using an AlphaLisa secondary screen, which employs an H3K4(me2-1)-specific antibody to monitor demethylation of a biotin-tagged H3K4(me3) peptide substrate. Inhibitors are profiled against KDM4A and KDM6A AlphaLisa counterscreens to determine level of demethylase specificity; and against the TruHits counterscreen to eliminate non-specific inhibitory activity on the AlphaLISA detection method. Selective inhibitors identified from the primary and secondary screening are tested in cells using immunofluorescence to monitor global H3K4 tri-methylation as a measure of KDM5A/B inhibition. Early Translation Branch (ETB) National Center for Advancing Translational Sciences (NCATS), Rockville, MD National Institute of Health (NIH), Bethesda, Maryland [1] Sakurai, M et al. A miniaturized screen for inhibitors of Jumonji histone demethylases. Mol Biosyst. 2010 Feb;6(2):357-64. doi: 10.1039/b912993f. Epub 2009 Oct 8.
Materials: 1536-well Black, solid bottom, medium binding assay plate is purchased from Greiner Bio-one. The enzymes (KDM5B) and substrate (H3K4me3/2) are provided by the principal investigators. The buffer for this assay is composed of 50mM HEPES at pH 7.5 with 0.01% Tween-20. FDH coupled Demethylase qHTS protocol: Three microliter enzyme mix (buffer + 200nM KDM5BDeltaAP final concentration) is dispensed into the assay plate using the BioRAPTR Flying Reagent Dispenser (FRD; […]). Compound (at various final concentration) and control solution is pin transferred to the assay plate using the Kalypsys 1536-pin tool apparatus. The assay plate is incubated for 10 min at room temperature followed by addition of 1uL substrate mix (buffer + 100uM ascorbic acid, 50uM ferrous ammonium sulfate, 12.5uM H3K4Me3, 25uM a-ketoglutarate, 0.25 mM NAD+, 0.25 U/mL formaldehyde dehydrogenase using the FRD yielding a total reaction volume of 4 uL. Initial fluorescence (Read1) is detected using the PerkinElmer ViewLux plate reader equipped with 340 nm excitation and 450 nm emission filters. The final fluorescence (Read2) signal is obtained after 30 min of room temperature incubation. Delta RFU is calculated (Read2 - Read1) and is used to generated dose response curves.
Potency means the concentration at half of the fitted maximal effect.

Row | SMILES | Potency
1 | COc1cccc(/C=C2\C=C(c3ccc(C)cc3)OC2=O)c1OC(C)=O | inactive
2 | O=C(NCc1ccc(Cl)cc1)c1cc(-c2ccc[nH]2)n[nH]1 | inactive
3 | CC(C)C1=NOC2(CCN(C(=O)c3ccccc3F)C2)C1 (stereo unspecified) | inactive
4 | COC(=O)c1cccc(NC(=O)N2CCc3c(nc4cc(-c5ccccc5)[nH]n4c3=O)C2)c1 | 11.2 µM (active)
5 | N#Cc1ccc(CCC(=O)Nc2ccc3ccccc3n2)cc1 | inactive
6 | Cc1ccnc(N2CCCC(C(=O)NC3CC3)C2)n1 (stereo unspecified) | inactive
7 | O=c1ncn(Cc2ccccc2)c2ccc(-c3ccoc3)nc12 | 39.8 µM (active)
8 | COc1cccc(NC(=O)Cn2c(=O)cc(C)c3c(C)nn(-c4cccc(F)c4)c32)c1 | inactive
9 | N#Cc1nc(/C=C/c2ccc(F)cc2)oc1NC1CCCCC1 | inactive
10 | CC(C)c1nc2c(c(-c3ccc(Cl)cc3)n1)CN(C(=O)c1ccccc1)CC2 | inactive
11 | O=C(CCc1ncc(-c2ccc(F)cc2)o1)NC1CCN(Cc2ccccc2)C1 (stereo unspecified) | inactive
12 | CCS(=O)(=O)N1CC(=O)N(Cc2ccccc2Cl)C(C)(C(=O)NCc2ccccc2OC)C1 (stereo unspecified) | inactive
13 | COc1cc2c(C(=O)N(C)c3cc(Cl)ccc3OC)cn(C)c(=O)c2cc1OC | inactive
14 | Cn1nc(C(=O)Nc2nc(-c3cc(F)ccc3F)cs2)c2ccccc2c1=O | inactive
15 | Cc1cccc(OCc2nn3c(CN4CCOCC4)nnc3s2)c1 | inactive
16 | CN(C)C(=O)CN1C(=O)c2ccccc2C1c1cn(C)c2ccccc12 (stereo unspecified) | inactive
17 | Cc1ccccc1NC(=O)Cn1c(=O)n(Cc2ccco2)c(=O)c2ccc(C(=O)NC3CCCC3)cc21 | inactive
18 | O=C(c1ccccc1)c1ccc(C2CC2)cc1 | inactive
19 | CCCOc1ccccc1C(=O)N1CCC2(CC1)[C@H](O)C[C@@H]2OCCN | inactive
20 | CCCS(=O)(=O)N1Cc2c(ncn2Cc2ccc(Cl)cc2)C[C@H]1C(=O)OC | inactive
21 | COc1ccc(-c2ncc3c(n2)OCCN(Cc2ccccc2)C3=O)cn1 | 28.2 µM (active)
22 | O=C(c1ccoc1)N1CCCN(C(=O)C2COc3ccccc3C2)CC1 (stereo unspecified) | inactive

Row | SMILES | Potency
23 | COc1ccc(-c2nc(C3CC(=O)N(c4ccc(F)c(Cl)c4)C3)no2)cc1OC (stereo unspecified) | 31.6 µM (active)
24 | CC(NC(=O)c1ccc(SC(F)(F)F)cc1)c1ccccn1 (stereo unspecified) | inactive
25 | CC1CCN(c2nc3c(c(=O)n(C)c(=O)n3C)n2CC(=O)c2ccc(Br)cc2)CC1 | inactive
26 | COc1cc(C2Nc3ccc(C)cc3[C@H]3OCCC[C@@H]23)cc(Cl)c1O (stereo partly specified) | inactive
27 | CCc1noc(-c2cn(C3CCN(C(=O)c4cccc(OC)c4)C3)nn2)n1 (stereo unspecified) | inactive
28 | O=Cc1cccc(-c2cc(F)cc(F)c2)c1 | inactive
29 | CCC(C(=O)Nc1ccc(F)cc1F)n1nc(-c2ccc(C)cc2)ccc1=O (stereo unspecified) | inactive
30 | Cc1cccc(CN2CCc3nc(C(=O)Nc4ccc(Cl)cc4)oc3CC2)c1 | 31.6 µM (active)
31 | O=C(c1cc(-c2ccccc2)n[nH]1)N1CCN(c2ncccn2)CC1 | inactive
32 | COc1cccc(C(=O)N2CCC(C(NC(=O)c3ccccc3C)C(=O)NCC(C)C)CC2)c1 (stereo unspecified) | inactive
33 | CCCCS(=O)CC(O)CCl (stereo unspecified) | inactive
34 | O=C(c1cccc2[nH]ccc12)N1CCC2(CC1)N=C(c1cccc(Br)c1)NO2 | 28.2 µM (active)
35 | COc1cccc(Cn2c(SCc3ccc(C(=O)N4CCCCC4)cc3)nc3ccncc32)c1 | inactive
36 | CCC(C)C(NC(=O)NCc1ccc(C)cc1)C(=O)O (stereo unspecified) | inactive
37 | CSc1ccccc1NC(=O)c1ccc(C)c(C)c1 | inactive
38 | CCN(CC)c1nc2ccccc2nc1C(=O)Nc1ccc(C)c(C)c1 | inactive
39 | Cc1nn2c(c1-c1ccccc1-c1ccccc1)N(C(=O)CN1CCOCC1)CCC2 | inactive
40 | Cc1nn2c(c1-c1ccccc1C(C)C)N(C(=O)c1cccc(C#N)c1)CCC2 | inactive
41 | CCc1nonc1NC(=O)COc1ccc(C)c(C)c1 | inactive
42 | CCNCc1ccccc1C(F)(F)F | inactive
43 | c1ccc2c(c1)CCN2C1CN(Cc2cccc3ccccc23)C1 | 100 µM (active)
44 | CCCCCCCCCCS(=O)(=O)CCSC(=N)N | inactive

Row | SMILES | Potency
45 | Cc1cc(C)cc(NC(=O)N(C)Cc2ccccc2)c1 | inactive
46 | Cc1ccc2nc(C3CCCN(Cc4ccc(C#N)cc4)C3)[nH]c(=O)c2c1 (stereo unspecified) | inactive
47 | c1cc(-c2ccc3c(c2)OCCCO3)n2ncnc2n1 | 15.8 µM (active)
48 | CN(Cc1nnc(-c2ccc(Br)s2)o1)C1CCCC1 | inactive
49 | CCc1cc(CC)n(-c2nc3c(c(=O)n(C)c(=O)n3C)n2C)n1 | inactive
50 | Cc1noc(-c2ccccc2NC(=O)C2CC(=O)N(c3cccc(C(F)(F)F)c3)C2)n1 (stereo unspecified) | inactive
51 | O=C(Cc1cccc(Cl)c1)N1CCC2(CC1)CN[S+](=O)([O-])c1cccnc1O2 | 79.4 µM (active)
52 | O=C(O)CC/C(=C/c1cccc(Oc2ccc(Cl)cc2)c1)c1nc2ccccc2s1 | inactive
53 | O=C([C@@H]1C[C@H](c2ccc(F)cc2)N([S+](=O)([O-])C2CC2)C1)N1CCN(c2ccccn2)CC1 | 20 µM (active)
54 | O=C(/C=C/c1ccc(Cl)cc1Cl)Nc1ccc(-c2ccccc2)cc1 | inactive
55 | COCc1nc(CCNC(=O)CCc2ccccc2)no1 | inactive
56 | O=C(NC1CCN(c2cc(-c3ccc(Cl)cc3)[nH]n2)C1)c1c[nH]c2ccccc12 (stereo unspecified) | 11.2 µM (active)
57 | O=C(NC1CCCCC1)N1CCCCCC1c1nc(-c2cccnc2)no1 (stereo unspecified) | inactive
58 | COc1ccc(OC)c(C2C3=C(CC(C)(C)CC3=O)Nc3nc(-c4cccc(C)c4)nn32)c1 (stereo unspecified) | inactive
59 | COc1cc(NC(=O)CSc2nnc3ccc(-c4ccncc4)nn23)cc(OC)c1 | inactive
60 | COc1cccc(-c2cn3c(n2)NCCC3)c1 | 25.1 µM (active)
61 | CC(C)N(C(=O)c1ccc(-c2ccccc2F)cc1)C(C)C | inactive
62 | CN(C)CCNC(=O)c1nc2nc(-c3ccccc3)c(-c3cccc(F)c3)cc2n1C | inactive
63 | CC(C)CC(=O)N1CCC(c2noc(-c3cnccn3)n2)C1 (stereo unspecified) | inactive
64 | O=C(Cc1ccc(F)cc1)NC1CCN(c2cc(-c3ccc(Cl)cc3)[nH]n2)CC1 | inactive
65 | O=C(NCC(=O)N1CCCC(C(F)(F)F)C1)c1ccccc1F (stereo unspecified) | inactive
66 | COc1cccc(CC(=O)NC2CCN(c3cn[nH]c(=O)c3)CC2)c1 | inactive

Row | SMILES | Potency
67 | Nc1nc2ccc([N+](=O)[O-])cc2[n+]([O-])n1 | inactive
68 | CN(C(=O)CCc1c[nH]c2ccccc12)C1CCCC1 | inactive
69 | O=C(Nc1cccc(Cl)c1)N1CCN(c2cc(=O)n3nc(-c4ccco4)sc3n2)CC1 | inactive
70 | Cc1oc2ccn(Cc3cccc(F)c3)c(=O)c2c1C(=O)NCc1cccnc1 | inactive
71 | O=C(NCCCN1CCCC1)c1cccnc1 | inactive
72 | O=C1c2cnc(-c3ccccc3)nc2OCCN1c1ccccc1 | inactive
73 | NS(=O)(=O)c1ccc(F)c(C(=O)NCc2noc(-c3ccco3)n2)c1 | inactive
74 | Cc1ccc(C(C)C)c(OCCSc2nc3ccccc3n2CC(=O)O)c1 | inactive
75 | Cn1cc(-c2ccccc2)cc1C(=O)NCc1ccc(N2CCOCC2)cc1 | inactive
76 | CCc1ccc(C(=O)C(C)Sc2nc3ccccc3c(=O)n2CCC(=O)OC)cc1 (stereo unspecified) | inactive
77 | COC(=O)c1cccc(NC(=O)N2CCC3(CCC(=O)N(Cc4ccccc4)CC3)CC2)c1 | inactive
78 | CC(C)CCN(CC(=O)NC(N)=O)C1CC1 | inactive
79 | CCc1ccc(CN(C)C(=O)c2ccc3oc(-c4cccc(F)c4)nc3c2)nc1 | 28.2 µM (active)
80 | CC[C@H](C)NC(=O)c1ccc2nc(-c3ccc(C)cc3)cc(OC)c2c1 | inactive
81 | O=C1NCc2ccccc2CC12CCCN(Cc1ccc(F)c(Cl)c1)C2 (stereo unspecified) | inactive
82 | Cc1ccc2[nH]c(=O)c(COC(=O)c3ccccn3)cc2c1 | inactive
83 | CCOc1c(OC)cccc1-c1nc2ccc(-c3ccc(OC)c(OC)c3OC)cc2o1 | 12.6 µM (active)
84 | Cc1nc(-c2ccccc2)n(CC(=O)NCc2ccc(F)cc2)c(=O)c1CCO | inactive
85 | CCCNC(=S)NNC(=O)CCC | inactive
86 | Cc1ccc(-n2nnnc2CNC(=O)c2ccccc2C)cc1C | inactive
87 | CCn1c2c(c(=O)n1Cc1ccccc1)CCN(C(=O)Cc1ccc3c(c1)OCO3)C2 | inactive
88 | Cc1nc(CCNc2nccc(-c3cccnc3)n2)nc2c1CCCC2 | 28.2 µM (active)

Row | SMILES | Potency
89 | CC(C)Oc1ccc(/C(O)=C2\C(=O)C(=O)N(c3nccs3)C2c2cccc(Br)c2)cc1 (stereo unspecified) | inactive
90 | O=C(COc1ccccc1)N1CC2(C1)CN(Cc1ccc(Cl)cc1)C(=O)O2 | inactive
91 | CC1(C)CC(=O)C2=C(C1)Nc1nc(N)[nH]c(=O)c1C2c1ccc2c(c1)OCO2 (stereo unspecified) | inactive
92 | CCN(CC)c1nc2ccccc2nc1C(=O)Nc1ccc(C)cc1C | inactive
93 | Cc1nn2c(c1-c1ccccc1Oc1ccccc1)N(C(=O)C(C)C)CCC2 | inactive
94 | COc1ccc(CC(=O)Nc2ccc(C(=O)NC(C)(C)C)cc2)cc1 | inactive
95 | CN1CCC2(C1)CN(CC1CCOCC1)c1ccc(C(=O)NCCCn3ccnc3)cc12 (stereo unspecified) | 39.8 µM (active)
96 | CC(C)N1C(=O)C2(CCCC2)C1C(=O)Nc1ccc2c(c1)N(C)CCC2 (stereo unspecified) | 31.6 µM (active)
97 | COc1ccc(CNC(=O)c2ccc3c(c2)nc2n3CCOC2)c(OC)c1 | inactive
98 | COc1cccc(C(=O)Oc2ccc(C)cc2C(=O)/C=C/c2ccc(F)cc2)c1 | inactive
99 | O=C(c1cc(-c2ccc(Cl)s2)nc2ccccc12)N1CCOCC1 | inactive
100 | COc1ccc(CN2CCn3c(nn(-c4ccncc4)c3=O)C2)cc1 | inactive
101 | O=C(c1ccc2cc[nH]c2n1)N1CCOCC1 | 126 µM (active)
102 | O=C(Cc1ccc(F)cc1)N1CCCC(c2nn(-c3ccc(Cl)cc3)c(=O)[nH]2)C1 (stereo unspecified) | inactive
103 | N#Cc1cc2c(nc1SCC(=O)NCCc1ccccc1)CCCC2 | inactive
104 | CCOc1ccc(C2C(C#N)=C(N)N(N(C)C)C3=C2C(=O)CCC3)cc1 (stereo unspecified) | inactive
105 | CCc1ccc(-n2nc(C)c3c(C(F)(F)F)cc(OCC(=O)NC(C)C)nc32)cc1 | inactive
106 | Cn1c(COc2ccccc2Cl)nnc1SCCn1cccn1 | inactive
